PubChem BioAssay AID630 (Emory University Molecular Libraries Screening Center, 2007)
In all, about 88,000 compounds went through this assay and about 260 (0.3%) were called active. For the sample, actives were picked, then their nearest neighbours and some compounds at random. A number with no mark means an inactive call.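 The calls were made as follows: active = compounds that reduce the energy-transfer binding signal between the protein and its labelled peptide by more than half; inactive = the rest.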

target: Mothers against decapentaplegic homolog 3 (Homo sapiens) (UniProt P84022); test: blockers of Smad3 binding to FoxH1 – biochemical, TR-FRET, primary screen (AID 630); details: TR-FRET Smad3/Dy647-FoxH1 peptide binding, europium anti-His; at 25 µM; hits give high values;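 also: 0% = Smad3 plus labelled peptide maximal FRET and 100% = peptide-only background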
Sequence (P84022 whole entry, looked up): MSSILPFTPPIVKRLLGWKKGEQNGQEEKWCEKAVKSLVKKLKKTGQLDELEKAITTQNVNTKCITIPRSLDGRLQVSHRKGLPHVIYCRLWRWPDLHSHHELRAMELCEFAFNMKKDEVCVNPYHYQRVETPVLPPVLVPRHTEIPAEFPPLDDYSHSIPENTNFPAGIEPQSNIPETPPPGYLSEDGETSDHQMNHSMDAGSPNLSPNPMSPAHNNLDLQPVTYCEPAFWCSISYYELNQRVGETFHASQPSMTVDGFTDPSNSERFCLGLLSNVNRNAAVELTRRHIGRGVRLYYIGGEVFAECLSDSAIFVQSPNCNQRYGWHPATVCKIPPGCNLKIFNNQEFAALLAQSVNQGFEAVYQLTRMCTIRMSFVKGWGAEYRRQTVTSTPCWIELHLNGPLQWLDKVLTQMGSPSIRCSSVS

Question: Which inhibition does the source give for `COc1ccc(C2=NO[C@@H]3C(=O)N(Cc4ccccc4)C(=O)[C@H]23)cc1OC` here?
Answer: 4.9%

Question: Which inhibition does the source give for `Cc1ccc(SC(=O)COc2ccc(C)c(C)c2)cc1` here?
Answer: -5.83%

Question: For `CC(=O)C1=C(C)NC(C)=C(C(C)=O)C1c1cn(-c2ccccc2)nc1-c1cccs1`, which inhibition is on record?
Answer: -6.06%

Question: `Cc1cccc(NC(=O)/C(=C\c2ccco2)NC(=O)c2ccccc2)c1` was tested. Which inhibition did it give?
Answer: -5.56%

Question: With `Cc1cc(S(=O)(=O)NC2CCCCC2)ccc1OCC(=O)NCc1cccnc1` as the compound, how does the inhibition read?
Answer: 8.87%

Question: Which inhibition does the source give for `CC(C)OC(=O)c1c(NC(=O)c2ccco2)sc2c1CCCC2` here?
Answer: -1.98%

Question: Which inhibition does the source give for `O=C(Nc1ccc2c(c1)OCCO2)C(c1ccc(F)cc1)N1CCCCC1` (stereo not given) here?
Answer: -0.28%

Question: With `Cc1ccccc1-n1c(C)cc(/C=C2\NC(=O)NC2=O)c1C` as the compound, how does the inhibition read?
Answer: 10.8%

Question: How did the inhibition turn out when `CC(=O)Nc1ccc(OCC(O)CN2CCN(c3ccccc3Cl)CC2)cc1` (stereo not given) was run?
Answer: 4.39%

Question: `CCOC(=O)CN(Cc1ccc(OC)c(OC)c1)S(=O)(=O)c1ccc(OC)cc1` was tested. Which inhibition did it give?
Answer: 3.33%

Question: Which inhibition does the source give for `CC(=O)c1ccc(-n2nnnc2SCC(=O)N2CCN(C(=O)c3ccco3)CC2)cc1` here?
Answer: 6.3%

Question: For `CN(C)C(=O)c1cc(Br)ccc1Cl`, which inhibition is on record?
Answer: 1.18%

Question: `Cc1ccc(-c2cc(C(=O)NCC3CCCO3)c3ccccc3n2)o1` (stereo not given) was tested. Which inhibition did it give?
Answer: 0.54%

Question: For `CCOc1ccc(NC(=O)N(CC(C)C)CC(C)C)cc1`, which inhibition is on record?
Answer: 3.46%

Question: Which inhibition does the source give for `CCc1c(O)cc2n(c1=O)-c1ccccc1C2(C)C` here?
Answer: 7.56%

Question: How did the inhibition turn out when `Cc1cccc(-n2c(N)cc(=O)nc2SC(C)C(=O)NC2CCCCC2)c1` (stereo not given) was run?
Answer: 5.17%

Question: How did the inhibition turn out when `O=C(CSCc1ccc(Cl)cc1)N1CCCCC1` was run?
Answer: -8.93%

Question: Which inhibition does the source give for `Cc1cccc(-n2c(Cc3cc(=O)[nH]c(=O)[nH]3)nnc2SC(C)C)c1` here?
Answer: 62% (active)

Question: Which inhibition does the source give for `O=C(O)c1c(Br)c(Br)c(Br)c(Br)c1C1c2ccc(O)cc2Oc2cc(O)ccc21` here?
Answer: 93.1% (active)

Question: How did the inhibition turn out when `O=C(O)c1ccc(C(=O)O)c2c(C(=O)O)ccc(C(=O)O)c12` was run?
Answer: -1.5%

Question: `Cc1ccc(C)c(N2C(=O)CS/C2=N\NC(=O)c2ccccc2Cl)c1` was tested. Which inhibition did it give?
Answer: 3.21%

Question: With `Cc1cccn2c(=O)c(/C=C(\C#N)S(=O)(=O)c3ccc(Cl)cc3)c(N3CCC(C(N)=O)CC3)nc12` as the compound, how does the inhibition read?
Answer: 0.22%

Question: How did the inhibition turn out when `CC1(CC(=O)O)O[C@@H]2CCCCC[C@H]2O1` (tested in a mixture with another compound) was run?
Answer: 14%

Question: How did the inhibition turn out when `CCCNC(=O)N1CCN(C(=O)NCCC)CC1` was run?
Answer: 0.05%

Question: For `O=C(c1cccc(N2CCCC2=O)c1)N1CCOCC1`, which inhibition is on record?
Answer: -6%

Question: How did the inhibition turn out when `Cc1cc(C)cc(N(CC(=O)N2CC=C(c3ccccc3)CC2)S(=O)(=O)c2c(C)noc2C)c1` was run?
Answer: -9.86%

Question: How did the inhibition turn out when `CS(=O)(=O)N(CC(=O)N1CCN(c2ccc(F)cc2)CC1)C1CCCCC1` was run?
Answer: -8.5%

Question: How did the inhibition turn out when `Cn1cc(S(=O)(=O)N2CCN(c3ccc(F)cc3)CC2)c(=O)n(C)c1=O` was run?
Answer: -0.19%

Question: For `O=C(Nc1ccc(Oc2ccccc2)cc1)c1ccco1`, which inhibition is on record?
Answer: -3.88%

Question: With `Cc1cc(C)c(S(=O)(=O)N2C=CC(C(F)(F)F)=NCC2)c(C)c1` as the compound, how does the inhibition read?
Answer: -6.95%
